Screens: PubChem BioAssay, several laboratories
This is a sample that favours compounds with a hit; in the whole collection about 5.4% have one here.
Calb FLC = affects C. albicans growth with fluconazole | growth inhibition, % (concentration not given with the values) | 300,000 tested, 0.57% active | C. albicans CaCi-2 (fluconazole-resistant clinical isolate) + fluconazole, Alamar Blue growth, 48 h | AID 1979;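 active = growth inhibition above about 58% in most replicates, limit read from the data, passing the limit was not always enough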;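 also: all wells also contain fluconazole at 8 µg/ml as a sub-toxic cotreatment; 0% = median of DMSO wells and 100% = median of geldanamycin control wells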
ALR H2O2 inh = human ALR oxidase inhibition via reduced H2O2; purified ALR, DTT oxidation, H2O2 HRP-luminol luminescence; 290,000 tested, 3.8% active; inhibition, % (concentration not given with the values); P55789; AID 485317;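 active = mean replicate inhibition above about 79%, with every replicate also reaching it, limit read from the data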
PP5 primary = PP5 (human) phosphatase inhibition. inhibition, % at 6.7 µM. 320,000 tested, 0.18% active. purified PP5c, OMFP substrate fluorescence. AID 1987;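 active = inhibition above the campaign's mean inhibition across all tested compounds plus 3 SD, cut at about 9.5% in these data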;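 also: 0% = DMSO only and 100% = 100 µM cantharidin control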
Target sequence (P53041 whole entry, looked up): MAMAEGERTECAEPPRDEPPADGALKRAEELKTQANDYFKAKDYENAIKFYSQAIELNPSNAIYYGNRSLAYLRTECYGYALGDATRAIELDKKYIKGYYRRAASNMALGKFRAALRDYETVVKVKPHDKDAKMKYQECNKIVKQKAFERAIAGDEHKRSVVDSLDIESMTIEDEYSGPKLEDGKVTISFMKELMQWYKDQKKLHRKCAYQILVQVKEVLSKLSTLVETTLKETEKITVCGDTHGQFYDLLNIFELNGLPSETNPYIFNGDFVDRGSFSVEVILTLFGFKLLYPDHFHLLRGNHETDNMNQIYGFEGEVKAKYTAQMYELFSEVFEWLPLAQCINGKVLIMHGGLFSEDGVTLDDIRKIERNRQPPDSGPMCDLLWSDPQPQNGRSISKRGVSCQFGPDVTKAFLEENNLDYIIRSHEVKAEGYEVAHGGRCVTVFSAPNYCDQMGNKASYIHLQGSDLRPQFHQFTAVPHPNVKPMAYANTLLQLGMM
PP1 inh = blocks human PP1-alpha phosphatase, a PP5 counter-screen; AID 2235; inhibition, % at 6.7 µM; 320,000 tested, 0.9% active; purified PP1alpha, OMFP fluorescence; P62136;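 active = inhibition above the mean inhibition of all tested compounds plus 3 SD, computed separately for each screening campaign, cut at about 15% in these data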
CSC inhib = blocks cancer stem cells; cancer stem cell-like cells viability, luminescence; inhibition, % at 7.5 µM; 300,000 tested, 1.1% active; AID 2717; in the data active = inhibition above about 75%; tested in HMLE shEcad cells
An asterisk follows results filed as active; · = no result shown.

SMILES | Calb FLC | ALR H2O2 inh | PP5 primary | PP1 inh | CSC inhib
CN1Cc2c(N3CCOCC3)nc3sc(C(=O)c4ccc(Br)cc4)c(N)c3c2CC1(C)C | 73 | -22 | 1 | 4 | 102*
CSc1cccc(NC(=O)CCC(=O)O)c1 | 2 | -6 | 3 | 4 | 9
CCCn1c(/C=C/c2ccco2)nc2ccccc21 | 12 | 89* | 1 | 2 | 8
COCc1cc(=O)n2[nH]c(C(F)(F)F)nc2n1 | -2 | -6 | 1 | 1 | 3
COc1cccc(C(=O)NC(=S)Nc2ccccc2N2CCOCC2)c1 | 5 | 5 | 1 | 2 | 116*
Cc1nn(-c2ccccc2)c(C)c1-c1cc(C(=O)N/N=C/c2ccc(O)cc2)[nH]n1 | -4 | 97* | 1 | -2 | 75*
Cc1ccc(CNC(=O)CSc2nc3c(sc4ccccc43)c(=O)n2CCCN2CCCC2)cc1 | -3 | 99* | 1 | -1 | 17
CCCNC(=O)CS(=O)(=O)Cc1nc(-c2cccc(OC)c2)oc1C | 3 | 98* | 0 | -1 | -10
COc1cc(C2C(C#N)=C(N)Oc3n[nH]c(C)c32)cc2c1OCO2 (stereo not drawn) | -3 | · | 3 | 1 | -5
CCCCCc1cc(=O)oc2c(C(CCN3CCCC3)c3ccc(N(C)C)cc3)c(OC)cc(OC)c12 (stereo not drawn) | -18 | · | 0 | 5 | 17
CCc1ccc(NC(=O)CSc2nc(O)cc(=O)n2C2CCCC2)cc1 | 36 | 99* | 5 | 3 | 14
COc1cccc(C(=O)OCC(=O)Nc2nnc(-c3ccccc3)o2)c1 | -3 | 46 | 1 | 8 | -3
CC(=O)OCC1(C)CN(c2ccccc2)N(C(=O)c2ccc(F)cc2)C1=O (stereo not drawn) | -43 | 11 | 0 | -2 | 12
COc1cc(O)c(C(CCN2CCCC(C)C2)c2ccc(N(C)C)cc2)c(OC)c1 (stereo not drawn) | -24 | 98* | -1 | -2 | 13
CCc1nc(Sc2nnnn2-c2ccccc2)c2c3c(sc2n1)CCCC3 | -3 | 10 | -1 | -1 | 16
Cc1c(O)ccc(/C(Cc2ccc3ccccc3n2)=N\O)c1O | 14 | 28 | 3 | 3 | 12
CC(C)NC(=O)Nc1n[nH]c(Nc2ccc(Cl)cc2)n1 | -27 | 50 | 0 | -3 | 11
Cc1nc2ccccc2n1-c1nc(-c2ccco2)cc(C(F)(F)F)n1 | 15 | -1 | 0 | -3 | 149*
CCOc1ccc(C(=O)NC(=S)N(Cc2ccccc2)Cc2ccccc2)cc1 | 10 | -24 | 7 | 0 | 28
COc1cnc(N(C)C)nc1Sc1ccc(Cl)cc1 | -3 | -3 | 2 | 1 | 3
Cc1cc(C)cc(NC(=O)CSc2nc3c(c(=O)n2C)SC(C)C3)c1 (stereo not drawn) | 0 | 97* | 4 | 3 | -8
CCOC(=O)c1c(N)sc2c1CCC(CC)C2 (stereo not drawn) | -3 | 47 | 1 | 1 | -6
COc1ccc(-n2nnc3c(SCC(=O)Nc4ccc5c(c4)OCCO5)ncnc32)cc1 | · | 99* | -3 | -7 | 53
CCOc1ccccc1NC(=O)C(=O)N/N=C/c1cc(Br)ccc1O | 108* | -6 | 1 | -2 | -5
CCN(CC(=O)Nc1c(F)cccc1F)C(=O)c1ccc(-n2cncn2)c([N+](=O)[O-])c1 | 8 | -20 | 1 | -7 | 7
SMILES | Calb FLC | ALR H2O2 inh | PP5 primary | PP1 inh | CSC inhib
CC(=O)Nc1ccc(NC(=O)CSc2nnc(C)c(=O)n2N)cc1 | -13 | 98* | -2 | 2 | -10
Oc1c(Cl)cc(Cl)cc1C=Nc1ccccc1N1CCCC1 | 0 | 98* | 2 | -3 | 7
O=C(O)CSCCc1ccccn1 | 1 | -5 | 0 | 1 | 5
CC1=NN(C(N)=S)C(=O)C1N=Nc1cccc(Cl)c1 (stereo not drawn) | 1 | 90* | 1 | 0 | 4
O=C(CSc1nnnn1-c1ccccc1)Nc1ncc(Cc2cc(Cl)ccc2Cl)s1 | -7 | · | 0 | 5 | 3
COC(=O)[C@@H]1[C@@H](C#N)C2(c3ccccc3-c3ccccc32)N(c2ccc(Cl)cc2)N1C#N | 10 | -10 | 3 | 3 | 105*
COc1ccc(NC(=O)CCn2c(=S)[nH]c3ccccc3c2=O)cc1 | 6 | -2 | -1 | 1 | 1
CC(=O)Nc1ccc(S(=O)(=O)Nc2nc(C)nc3sc(C)c(C)c23)cc1 | · | 22 | · | · | -17
O=C(NC12CC3CC(CC(C3)C1)C2)c1ccc(-c2cccc(Cl)c2)o1 | -5 | -2 | -1 | 0 | 95*
CC(C)Cn1c(N)c(C(=O)CCl)c(=O)n(C)c1=O | 2 | 98* | 3 | 1 | 4
CCn1c(SCC(=O)Nc2nccs2)nnc1C1CC1 | · | 1 | 3 | 2 | -7
Cc1cc(Nc2ccc(N(C)C)cc2)n2ncnc2n1 | -1 | 98* | 1 | 4 | -6
Cc1ccccc1/C=N/Nc1ccnc2cc(Cl)ccc12 | 7 | 10 | 2 | 4 | 84*
COC(=O)c1cc(C)sc1NC(=O)c1cccnc1 | 110* | -8 | 6 | -13 | 8
O=C(CNC(=O)c1ccncc1)N/N=C/c1ccccn1 | 35 | -5 | 4 | -1 | -13
COc1ccc(-c2n[nH]c(=S)n2-c2ccc(C)cc2C)cc1 | -5 | 46 | -2 | -4 | -18
CCOc1cccc2c1OC1(C)CC2NC(=O)N1Cc1ccccc1 (stereo not drawn) | 2 | · | · | · | ·
O=C1/C(=C/c2cccnc2)SC(=S)N1c1ccccc1 | · | -4 | 1 | -3 | -5
CCOC(=O)c1[nH]c2ccc(OC)cc2c1NS(=O)(=O)c1ccc(Cl)s1 | -8 | 66 | 4 | 0 | -10
C[C@@H]1O[C@@H](O[C@H]2[C@H](O)[C@@H](O)[C@H](Oc3c(-c4ccc(O)c(O)c4)oc4cc(O)cc(O)c4c3=O)O[C@@H]2CO)[C@H](O)[C@H](O)[C@H]1O | · | 96* | 1 | 1 | 0
Cc1nc2c(c(C)c1C#N)C(=O)c1ccccc1-2 | -24 | -5 | 1 | -3 | -2
CC(OC(=O)c1cccc(-n2cnnn2)c1)C(=O)NC1(C#N)CCCCC1 (stereo not drawn) | · | 12 | -2 | 2 | -14
COc1ccc(-n2ccnc(SCC(=O)NC3CCCC3)c2=O)cc1 | 4 | 51 | 0 | -6 | 2
Cn1c2ccccc2c(=O)c2ccc(C#Cc3ccccn3)cc21 | 1 | -1 | 0 | 3 | 28
CC1CCCCC1NC(=O)c1ccncc1 (stereo not drawn) | -14 | -2 | -3 | -4 | 7
CCCSc1nnc(CSc2nc3ccccc3s2)n1-c1ccccc1 | -10 | -49 | 4 | 6 | 86*
Cc1cccc(N2CCN(C(=O)c3c(-c4ccccc4Cl)noc3C)CC2)c1C | -4 | -16 | 1 | 2 | 60
